Assay outcomes (PubChem)
Compounds with a hit are over-represented: about 2.2% of the library has one in this group of screens.
KKLEB cytotox = cytotoxicity in KKLEB CF airway cells, primary screen, cytotoxicity control for CF NF-kB inhibitor project, cell-based, uHTS, fluorescence assay plates. KKLEB CF airway cells viability, ATPlite luminescence, overnight; active compounds read low; cells stimulated with P. aeruginosa culture filtrate. activity change (cytotoxicity), % at 5 µM. actives 0.36% (n = 360,000);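 active = corrected activity change at or below -50% at 5 µM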
iPSC survival up = enhancers of single-cell hiPSC survival, primary screen, ATPlite luminescence; 100% = ROCK inhibitor wells, 0% = DMSO; survival enhancement, % at 20 µM; actives 0.044% (n = 360,000); in the data active = survival enhancement above about 18%;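 also: cells exposed to compounds for 16 hours before the ATP read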
HIF-2a block = HIF-2a reporter inhibitors, primary screen, luminescence, 786-0 RCC cells | 786-0 RCC cells HIF-2a reporter, luciferase luminescence, overnight | actives 0.72% (n = 360,000) | inhibition, % at 18.8 µM;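 active = inhibition of the luminescence signal of 40% or more relative to plate controls, in a single-dose primary screen at 18.75 µM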
CF NFkB inh = inhibitors of PAF-induced NF-kB signaling, primary screen, cell-based, GFP fluorescence, uHTS; KKLEB NF-kB-GFP reporter, GFP fluorescence overnight; inhibition, % at 5 µM; actives 0.86% (n = 360,000); AID 588850, 2011;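 active = at least 50% inhibition at 5 µM, scaled per plate between neutral and stimulator controls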;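 also: PAF is a Pseudomonas aeruginosa culture filtrate used as stimulus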
PPC-1+TRAIL kill = compounds killing PPC-1 cancer cells with TRAIL present, primary screen, TRAIL potentiator project, ATPLite luminescence, uHTS; PPC-1 cells + TRAIL, ATPLite viability luminescence; cell killing (% activity), % at 4 µM or 5 µM; actives 0.41% (n = 220,000); AID 1443, 2008;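 active = cell killing above 50% in the first pass at 4 µM, then a duplicate retest at 5 µM averaging 50% or more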
C8 TRAIL sens = viability loss with TRAIL in NB7+C8 cells, primary screen, TRAIL sensitizer project, cell-based, ATPlite luminescence; inhibition (viability loss, TRAIL sensitization), % at 10 µM; actives 1% (n = 360,000);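 active = compounds causing at least 50% loss of cell viability in the single-dose screen, relative to plate controls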
Mdm2-MdmX confirm = retested Mdm2-MdmX interaction blockers, confirmation, cell-based, luminescence, single concentration, set 2; shares compounds with HIF-2a block; SaOS-2 split-luciferase Mdm2/MdmX complementation; inhibition, % at 8 µM; actives 99% (n = 740); AID 504601, 2011;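 active = mean inhibition of the luminescence signal across two replicates at or above 26 percent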
HIF-2a conf = HIF-2a reporter inhibitor retest, confirmation, luminescence, 786-0 RCC cells. shares compounds with HIF-2a block. HIF-2a luciferase reporter luminescence, overnight. inhibition, % at 18.8 µM. actives 56% (n = 1,800);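 active = mean inhibition across four replicates of at least 40 percent at the single tested concentration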
HIF-1a counter = HIF-1a luciferase reporter signal reduction – MiaPaCa-2 cells, single concentration, counter-screen for HIF-2a inhibitor project, confirmation; shares compounds with HIF-2a block; MiaPaCa-2 HIF-1a luciferase reporter, desferoxamine, overnight; inhibition, % at 18.8 µM; actives 72% (n = 1,800); AID 651589, 2012;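 active = mean inhibition of the reporter signal across four replicates at the single tested dose of 50% or more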
Numbers stand for hits; i = inactive; nt = not tested or not shown; ! = a repeat was not active.

SMILES	KKLEB cytotox	iPSC survival up	HIF-2a block	CF NFkB inh	PPC-1+TRAIL kill	C8 TRAIL sens	HIF-2a conf	HIF-1a counter	others
CCOc1ccc(NC(=S)N2CCC(NC(=O)C3CCCCC3)CC2)cc1	i	i	i	i	nt	i	nt	nt
CCOc1ccc(N(CC(=O)NC2CC2)S(=O)(=O)c2ccc(C)cc2)cc1	i	i	i	i	nt	i	nt	nt
CC1CCCCC1NC(=O)/C(C#N)=C/c1ccccc1F (configuration not stated)	i	i	88	i	i	i	81	106
COC(=O)CSc1nnc(-c2sc3ccccc3c2Cl)o1	i	i	90.5	i	i	i	95.2	69.0
Cc1c(C#N)c(N)nc2c3c(sc12)NC(=O)CC3c1ccc(Cl)cc1 (configuration not stated)	i	i	40	i	i	i	i	i
COc1cc(C(=O)N2CCCCC2c2cc(C(=O)NC(C)C)no2)cc(OC)c1C (configuration not stated)	i	i	i	i	nt	i	nt	nt
COc1ccc(-c2cc(C(=O)Nc3c(C)n(C)n(-c4ccccc4)c3=O)c3ccccc3n2)cc1	i	i	i	i	nt	i	nt	nt
COc1cccc(-c2csc(NC3OC(=O)c4c3ccc(OC)c4OC)n2)c1 (configuration not stated)	i	i	i	i	i	i	nt	nt
Cc1ccccc1OCC(=O)NCCCNC(=O)c1cccnc1	i	i	i	i	nt	i	nt	nt
CC(=O)Nc1ccc(N/C=C/C(=O)c2ccc(Cl)cc2)cc1	i	i	i	i	nt	i	nt	nt
C=C1C(=O)[C@]23C[C@H]1CCC2[C@]1(C)CCC[C@@](C)(C(=O)O)C1C[C@@H]3O (some centres not stated)	-83	i	88	93	nt	i	91	104
CN(CC(=O)Nc1ccc(F)cc1)C(=O)COC(=O)CN1C(=O)NC2(CCCC2)C1=O	i	i	i	i	nt	i	nt	nt
CC(=O)Oc1ccc(C(=O)Nc2ccc(C3(C#N)CCCC3)cc2)cc1	i	i	i	i	nt	i	nt	nt
O=C(Nc1ccc(F)cc1Cl)c1ccc2c(=O)n3c(nc2c1)CCC3	i	i	i	i	nt	i	nt	nt
COc1ccc(CN2[C@@H](CC(C)=O)c3ccc(/C=C/C(C)=O)cc3S2(=O)=O)cc1	i	i	43	i	nt	i	i	i
O=C(O)c1cc(S(=O)(=O)Nc2ccc3c(c2)OCCO3)c(Cl)cc1Cl	i	i	42	i	i	i	54	71
CN(C)CCNC(=O)c1sc2cccc(F)c2c1Cl	i	i	i	i	i	i	nt	nt
CCOc1cc(NC(=O)CCl)c(OCC)cc1NC(=O)CCl	i	i	i	i	i	91	nt	nt	Mdm2-MdmX confirm=103
CCOc1ccc(C(=O)Nc2cccc(C(=O)O)c2C)cc1Cl	i	i	54	i	i	i	54	i
NC(=O)c1ccc(NC(=O)COC(=O)/C=C/c2cn(-c3ccccc3)nc2-c2cccnc2)cc1	i	i	i	i	i	i	nt	nt
Cn1nnnc1Sc1ncnc2scc(-c3ccccc3C(F)(F)F)c12	i	i	51	i	nt	i	46	59
COc1ccc(Oc2ccc(/C=C/C(=O)c3ccc(O)cc3)cc2[N+](=O)[O-])cc1	i	i	91	i	i	i	i	104
COc1ccc(-n2nc3ccc(N)cc3n2)cc1	i	i	45.6	i	nt	i	69.8	i
COc1cccc2c1C(CO)N1C(C#N)C3CC(C(=O)O)C(C1C2)N3C (configuration not stated)	-52	i	42	96	i	59	i	106	Mdm2-MdmX confirm=103
CCN1CCN(Cc2ccc(NC(=O)c3ccc(C)c(NC(=O)c4c[nH]c5cc(C(F)(F)F)ccc5c4=O)c3)cc2C(F)(F)F)CC1	-83	i	67!	94	i	95	i	101	Mdm2-MdmX confirm=102
SMILES	KKLEB cytotox	iPSC survival up	HIF-2a block	CF NFkB inh	PPC-1+TRAIL kill	C8 TRAIL sens	HIF-2a conf	HIF-1a counter	others
C#CCN(C[C@@H]1[C@@H](OC(=O)NCC2CCCCC2)[C@@H](OC(=O)NCC2CCCCC2)Cn2c(=O)ccc(=O)n21)S(=O)(=O)c1ccc(C)cc1	-96.6	i	96.7	106.0	nt	92.8	99.3	107.3
Cc1ccc(C)c(CN2C(=O)c3ccccc3S(=O)c3ccc(C(=O)N4CCN(c5ccccn5)CC4)cc32)c1 (configuration not stated)	i	i	i	i	i	i	nt	nt	Mdm2-MdmX confirm=101
O=C1N(c2ccccc2)C(c2ccccc2)C12CCCCC2 (configuration not stated)	i	i	i	i	nt	i	nt	nt
O=C(c1cccc(S(=O)(=O)N2CCc3ccccc32)c1)N1CCOCC1	i	i	i	i	nt	i	nt	nt
COc1ccc(C2=NN(C(=O)COC(=O)c3ccc(S(C)(=O)=O)c([N+](=O)[O-])c3)C(c3ccco3)C2)cc1 (configuration not stated)	-80	i	61	84	nt	90	i	103	Mdm2-MdmX confirm=103
COC(=O)c1ccccc1NC1=C/C(=N\S(=O)(=O)c2cccs2)c2ccccc2C1=O	-72	i	i	83	i	80	nt	nt	Mdm2-MdmX confirm=96
O=C(O)c1ccc(N/N=C/c2ccc3c(c2)OCO3)cc1	i	i	86	i	i	i	90	88
Cc1ccc(Cc2cnc(NC(=O)c3cccs3)s2)cc1	i	i	i	i	i	i	nt	nt
COc1ccc(-c2cc(C(=O)Nc3sc4c(c3C#N)CCCC4)c3ccccc3n2)cc1	i	i	i	i	i	i	nt	nt
Cc1noc(C)c1-c1ccc(C(=O)NCCc2ccccc2)c2occc12	i	i	i	i	nt	i	nt	nt
Cn1nnnc1Sc1ncnc2scc(-c3ccsc3)c12	i	i	66	i	nt	i	49	100	Mdm2-MdmX confirm=103
O=C(O)c1cc(N/N=C/c2ccc3c(c2)OCCO3)ccc1Cl	i	i	62	i	i	i	80	i
Cc1ccc(NC(=O)O/N=C/c2c(C)nn(C(C)(C)C)c2C)cc1Cl	i	i	91	i	i	i	97	104	Mdm2-MdmX confirm=101
Cc1ccc(NC(=O)CNC(=O)c2ccc3c(c2)OCO3)nc1	i	i	i	i	nt	i	nt	nt
